A structure can be active in one record and inactive in another. Calls of active or inactive are those of the source. How the source made its calls: active means hit-call score of the fitted dose curve at least 0.9, where 1 is the maximum; inactive means score below 0.9.
What was measured:
[1] = ATG_ISRE_CIS: Attagene CIS-FACTORIAL HepG2 Assay for human Interferon Regulatory Factor 1 (IRF1) binding to an Interferon-Stimulated Response Element (ISRE) (AID 2282948); settings: HepG2 ISRE cis-reporter (Attagene), mRNA transcription readout; actives raise or lower the signal
Outline: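 Read-out: fluorescent RT-PCR products resolved by capillary electrophoresis, reporting endogenous transcription factor activity via ISRE-driven reporter mRNA in transfected HepG2 cells dosed for 24 h; gain or loss fitted relative to DMSO.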

[2] = ATG_M_32_CIS: Attagene CIS-FACTORIAL HepG2 Assay for M32 Transcription Factor (Internal Marker) (AID 2282949); settings: HepG2 Attagene cis-factorial M32 reporter, mRNA; actives raise or lower the signal;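 further: background control marker of the multiplexed CIS panel rather than a real target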
Outline: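 HepG2 transfectants (cis-regulated reporter transcription units) dosed 24 h. Reporter mRNA by RT-PCR plus CE, analysed as gain or loss relative to DMSO.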

[3] = ATG_M_06_CIS: Attagene CIS-FACTORIAL HepG2 Assay for M06 Transcription Factor (Internal Marker) (AID 2282950); settings: HepG2 Attagene CIS-FACTORIAL M06 internal marker reporter; actives raise or lower the signal
Outline: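 Read-out is fluorescence of labelled reporter cDNA fragments resolved by capillary electrophoresis after RT-PCR. Cells: HepG2 carrying transfected cis-promoter reporter units, treated 24 h. Gain or loss of signal fitted relative to DMSO.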

[4] = biological target: Hypoxia-inducible factor 1-alpha (Homo sapiens) (UniProt Q16665); assay: ATG_HIF1a_CIS: Attagene CIS-FACTORIAL HepG2 Assay for human Hypoxia Inducible Factor 1 (HIF1A) (AID 2282951); settings: HepG2 Attagene cis-factorial HIF1a reporter transcription; actives raise or lower the signal
Outline: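 HepG2 cells transiently transfected with multiplexed cis-promoter reporter units; reporter mRNA read 24 h after dosing by RT-PCR, 6-FAM primer-extension labelling, HpaI digestion and capillary electrophoresis. Bidirectional fit versus DMSO baseline.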

[5] = biological target: Hepatocyte nuclear factor 6 (Homo sapiens) (UniProt Q9UBC0); assay: ATG_HNF6_CIS: Attagene CIS-FACTORIAL HepG2 Assay for human Hepatocyte Nuclear Factor 6 (HNF6) (AID 2282952); settings: HepG2 Attagene cis-factorial HNF6 reporter transcription; actives raise or lower the signal
Outline: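 Using cis-element reporters in HepG2 liver cells, the assay tracks endogenous factor-driven transcription 24 h post-dosing. Signal comes from 6-FAM-labelled, HpaI-digested RT-PCR fragments, with gain or loss scored against DMSO.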

[6] = biological target: Heat shock factor protein 1 (Homo sapiens) (UniProt Q00613); assay: ATG_HSE_CIS: Attagene CIS-FACTORIAL HepG2 Assay for human Heat Shock Transcription Factor 1 (HSE) (AID 2282953); settings: HepG2 HSE cis-reporter, Attagene RNA transcription; actives raise or lower the signal
Outline: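 HepG2, transient MRTU transfection, cis-promoter reporters (endogenous TF activity). 24 h compound. RNA → oligo(dT) RT → PCR → 6-FAM primer extension → HpaI cut → CE. Bidirectional fit vs DMSO.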

[7] = ATG_MRE_CIS: Attagene CIS-FACTORIAL HepG2 Assay for human Metal Responsive Element (MRE) (AID 2282954); settings: HepG2 MRE cis-reporter transcription, Attagene multiplex; actives raise or lower the signal
Outline: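 Endogenous MRE-dependent transcription read as reporter mRNA in transiently transfected human HepG2 cells at 24 h. RNA reverse-transcribed, PCR-amplified, labelled and resolved by capillary electrophoresis; gain or loss relative to DMSO.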

[8] = ATG_PBREM_CIS: Attagene CIS-FACTORIAL HepG2 Assay for human Phenobarbital-responsive Enhancer Module (PBREM) (AID 2282955); settings: HepG2 PBREM cis-reporter, Attagene multiplexed transcription; actives raise or lower the signal
Outline: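 HepG2 cells transiently transfected with multiple cis-regulated reporter transcription units; endogenous factor activity at the PBREM element measured as reporter mRNA 24 h after dosing, via RT-PCR and capillary electrophoresis of fluorescent fragments; bidirectional fitting versus DMSO.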

[9] = biological target: Paired box protein Pax-6 (Homo sapiens) (UniProt P26367); assay: ATG_Pax6_CIS: Attagene CIS-FACTORIAL HepG2 Assay for human Paired Box 6 (PAX6) (AID 2282956); settings: HepG2 CIS-FACTORIAL PAX6 reporter transcription, RNA readout; actives raise or lower the signal
Outline: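 Readout: reporter transcript fluorescence after RT-PCR and capillary electrophoresis. Cells: HepG2, transiently transfected with cis-regulated MRTUs. Exposure 24 h. Gain or loss of signal fitted bidirectionally relative to DMSO.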

[10] = ATG_PXRE_CIS: Attagene CIS-FACTORIAL HepG2 Assay for human Pregnane X Receptor Element (PXRE) (AID 2282957); settings: HepG2 Attagene CIS-FACTORIAL PXRE reporter, mRNA; actives raise or lower the signal
Outline: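 Using HepG2 transfected with multiple reporter transcription units, endogenous factor-driven transcription was scored as reporter mRNA after 24 h exposure.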

Measured: AC50

Heat shock factor protein 1 (Homo sapiens), sequence (Q00613 whole entry, looked up): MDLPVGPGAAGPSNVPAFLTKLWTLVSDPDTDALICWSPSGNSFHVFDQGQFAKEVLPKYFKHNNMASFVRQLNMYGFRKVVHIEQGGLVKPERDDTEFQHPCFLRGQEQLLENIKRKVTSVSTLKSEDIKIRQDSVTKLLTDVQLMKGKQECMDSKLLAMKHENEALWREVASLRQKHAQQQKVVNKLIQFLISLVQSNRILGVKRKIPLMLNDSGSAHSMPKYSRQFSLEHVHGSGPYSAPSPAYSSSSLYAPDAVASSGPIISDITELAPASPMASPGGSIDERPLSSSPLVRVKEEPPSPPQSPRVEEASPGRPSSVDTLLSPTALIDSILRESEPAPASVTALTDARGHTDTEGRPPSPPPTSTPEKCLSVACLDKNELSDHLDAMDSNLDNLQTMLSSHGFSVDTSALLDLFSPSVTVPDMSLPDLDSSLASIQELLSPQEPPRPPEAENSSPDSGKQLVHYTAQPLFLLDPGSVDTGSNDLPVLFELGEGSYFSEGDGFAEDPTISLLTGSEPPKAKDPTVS
Hypoxia-inducible factor 1-alpha (Homo sapiens), sequence (Q16665 whole entry, looked up): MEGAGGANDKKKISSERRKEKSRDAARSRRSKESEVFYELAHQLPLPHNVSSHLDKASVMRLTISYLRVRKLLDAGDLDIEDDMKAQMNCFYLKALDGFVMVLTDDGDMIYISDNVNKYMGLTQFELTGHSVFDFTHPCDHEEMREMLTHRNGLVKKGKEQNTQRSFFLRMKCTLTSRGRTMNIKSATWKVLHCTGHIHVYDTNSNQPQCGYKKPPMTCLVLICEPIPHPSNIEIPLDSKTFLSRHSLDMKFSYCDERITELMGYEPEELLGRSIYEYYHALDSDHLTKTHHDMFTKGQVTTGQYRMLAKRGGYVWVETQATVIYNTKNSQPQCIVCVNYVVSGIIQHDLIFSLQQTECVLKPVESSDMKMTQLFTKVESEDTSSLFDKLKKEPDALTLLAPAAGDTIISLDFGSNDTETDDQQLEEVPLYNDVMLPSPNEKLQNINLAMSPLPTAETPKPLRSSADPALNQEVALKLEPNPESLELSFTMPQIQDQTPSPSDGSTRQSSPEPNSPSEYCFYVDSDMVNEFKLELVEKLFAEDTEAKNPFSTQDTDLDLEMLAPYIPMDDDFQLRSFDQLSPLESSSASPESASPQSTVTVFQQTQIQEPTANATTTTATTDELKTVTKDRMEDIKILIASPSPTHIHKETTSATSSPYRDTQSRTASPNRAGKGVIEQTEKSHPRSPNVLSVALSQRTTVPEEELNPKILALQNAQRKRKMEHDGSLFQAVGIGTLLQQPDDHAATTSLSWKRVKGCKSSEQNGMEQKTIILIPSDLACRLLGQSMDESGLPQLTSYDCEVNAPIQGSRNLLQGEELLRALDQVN
Hepatocyte nuclear factor 6 (Homo sapiens), sequence (Q9UBC0 whole entry, looked up, the tested form may be a part): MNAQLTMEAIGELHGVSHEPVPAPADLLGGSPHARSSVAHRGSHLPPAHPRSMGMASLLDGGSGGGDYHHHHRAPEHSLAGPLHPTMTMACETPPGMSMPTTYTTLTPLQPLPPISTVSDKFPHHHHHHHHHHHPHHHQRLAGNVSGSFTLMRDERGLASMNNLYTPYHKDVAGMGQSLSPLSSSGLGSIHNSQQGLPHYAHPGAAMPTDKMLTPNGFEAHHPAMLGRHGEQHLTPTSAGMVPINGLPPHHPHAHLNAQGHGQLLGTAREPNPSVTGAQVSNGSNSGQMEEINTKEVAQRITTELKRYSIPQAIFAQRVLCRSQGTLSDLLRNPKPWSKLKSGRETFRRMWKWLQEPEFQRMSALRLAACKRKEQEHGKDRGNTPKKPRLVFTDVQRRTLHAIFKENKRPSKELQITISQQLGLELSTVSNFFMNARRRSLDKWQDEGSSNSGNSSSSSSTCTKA
Paired box protein Pax-6 (Homo sapiens), sequence (P26367 whole entry, looked up): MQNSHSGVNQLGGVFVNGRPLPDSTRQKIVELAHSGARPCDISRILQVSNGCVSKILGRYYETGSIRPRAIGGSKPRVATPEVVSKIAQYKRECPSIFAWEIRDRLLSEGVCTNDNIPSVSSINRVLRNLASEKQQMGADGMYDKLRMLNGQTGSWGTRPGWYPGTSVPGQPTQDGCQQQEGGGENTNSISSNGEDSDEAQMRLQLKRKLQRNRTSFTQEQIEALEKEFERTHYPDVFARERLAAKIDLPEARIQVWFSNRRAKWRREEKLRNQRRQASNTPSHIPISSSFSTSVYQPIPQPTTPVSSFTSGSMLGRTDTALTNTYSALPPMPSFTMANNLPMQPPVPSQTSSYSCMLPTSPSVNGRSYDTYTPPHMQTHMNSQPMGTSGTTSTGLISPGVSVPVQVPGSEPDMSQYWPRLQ

CCCCOC(=O)COC(=O)c1ccccc1C(=O)OCCCC
active: [10] 40.9 µM
inactive: all other assays above

Clc1cccc(Cl)c1
inactive: all assays above

FC(F)OCC(F)(F)C(F)(F)F
inactive: all assays above

Cc1cc(Cl)ccc1O
inactive: all assays above

CCOC(=O)CCN(SN(C)C(=O)Oc1cccc2c1OC(C)(C)C2)C(C)C
active: [6] 184 µM | [7] 142 µM | [10] 26.5 µM
inactive: all other assays above

O=[N+]([O-])c1ccccc1O
active: [10] 26.7 µM
inactive: [1] | [2] | [3] | [4] | [5] | [6] | [7] | [8] | [9] | [10]

Cc1ccc2nc3sc(=O)sc3nc2c1
active: [6] 12.3 µM | [9] 7.08 µM | [10] 6.36 µM
inactive: all other assays above

CC(C)CP(=S)(S)CC(C)C
active: [10] 38.6 µM
not listed: [9]
inactive: all other assays above

C=CC(=O)NC(C)(C)CC(C)=O
inactive: all assays above

Cc1cccc(N=Nc2ccc(N(C)C)cc2)c1
active: [10] 10.5 µM
inactive: all other assays above

CC(C)(C)c1cc([N+](=O)[O-])cc(C(C)(C)C)c1O
active: [7] 42.4 µM | [8] 2.52 µM | [10] 4.23 µM
inactive: all other assays above

C[CH2][Hg][S]c1ccccc1C(=O)O
active: [1] 6.49 µM | [5] 4.19 µM | [7] 3.71 µM | [9] 4.42 µM | [10] 5.8 µM
inactive: all other assays above

Brc1c(Br)c(Br)c(Oc2c(Br)c(Br)c(Br)c(Br)c2Br)c(Br)c1Br
inactive: all assays above

CN(C)c1ccc(N=O)cc1
active: [1] 9.25 µM | [6] 25.4 µM
inactive: all other assays above

C=CCCl
active: [10] 100 µM
inactive: all other assays above

CN(N=O)c1ccc([N+](=O)[O-])cc1
active: [10] 18.6 µM
inactive: all other assays above

CCCSP(=S)(OCC)Oc1ccc(Cl)cc1Cl (stereo not given)
active: [10] 2.72 µM
inactive: all other assays above

CCCCN(CCCCO)N=O
active: [10] 35.3 µM
inactive: all other assays above

C=CC(Cl)CCl (stereo not given)
active: [10] 3.12 µM
inactive: all other assays above

CC(C)N(C(=O)CCl)c1ccccc1
active: [4] 8.65 µM | [6] 52.4 µM | [7] 44.6 µM | [9] 53.6 µM
inactive: all other assays above

CN(C1CCCCC1)C1CCCCC1
active: [10] 31.7 µM
not listed: [9]
inactive: all other assays above

CCOP(=O)(OCC)OC(=CCl)c1ccc(Cl)cc1Cl
active: [8] 6.62 µM | [10] 0.754 µM
inactive: all other assays above

CCCCCCCCBr
inactive: all assays above

CCOc1ccc(N)cc1
active: [10] 46.6 µM
inactive: all other assays above

C=CCOC(N)=O
inactive: all assays above

O=C1c2ccccc2C(=O)C1C(=O)C(c1ccccc1)c1ccc(Cl)cc1 (stereo not given)
active: [1] 20 µM | [3] 88.4 µM | [5] 61.5 µM | [6] 62.8 µM | [7] 17.8 µM | [8] 9.73 µM | [9] 8.23 µM | [10] 1.51 µM
inactive: [2] | [4]

O=C(O)c1cc(I)cc(I)c1I
active: [10] 30.3 µM
inactive: all other assays above

CCCCOP(=O)(CCCC)OCCCC
active: [10] 6.97 µM
inactive: all other assays above

O=C(NC(=O)c1c(F)cccc1F)Nc1cc(Cl)c(F)c(Cl)c1F
active: [10] 20.2 µM
inactive: all other assays above

CC(C)(c1ccccc1)c1cc(-n2nc3ccccc3n2)c(O)c(C(C)(C)c2ccccc2)c1
active: [10] 15.3 µM
inactive: all other assays above

Cc1ccc(OP(=O)(Oc2ccc(C)cc2C)Oc2ccc(C)cc2C)c(C)c1
active: [5] 25.4 µM | [7] 2.33 µM | [10] 0.181 µM
inactive: all other assays above

C#CCO
not listed: [7] | [9] | [10]
inactive: all other assays above

CCOP(=S)(OCC)SCSc1cc(Cl)ccc1Cl
not listed: [9]
inactive: all other assays above

O=[N+]([O-])c1ccc(Cl)c([N+](=O)[O-])c1
active: [6] 6.97 µM
not listed: [9]
inactive: all other assays above

C[As+](C)(C)CC(=O)[O-]
not listed: [7]
inactive: all other assays above

Clc1cc(C(Cl)(Cl)Cl)cnc1Cl
active: [1] 9.08 µM | [4] 9 µM | [7] 9.1 µM | [9] 8.8 µM | [10] 8.47 µM
inactive: [2] | [3] | [5] | [6]

O=C(NC(=O)c1c(F)cccc1F)Nc1cc(Cl)c(OC(F)(F)C(F)C(F)(F)F)cc1Cl (stereo not given)
not listed: [7]
inactive: all other assays above

O=C(CBr)c1ccc(O)cc1
not listed: [8]
inactive: all other assays above

C=C(C)C(=O)OCCCCOC(=O)C(=C)C
not listed: [7] | [10]
inactive: all other assays above

CCOP(=S)(OCC)O/N=C(\C#N)c1ccccc1
active: [4] 67.2 µM | [10] 2.2 µM
not listed: [8]
inactive: all other assays above

O=C(CCl)NCO
not listed: [7]
inactive: all other assays above

O=C(N[C@H]1CN2CCC1CC2)c1ccc2c(c1)OCCO2
not listed: [9]
inactive: all other assays above

Cc1cc(C(C)(C)c2ccc(O)c(C)c2)ccc1O
active: [1] 50 µM | [4] 30.3 µM | [5] 93.9 µM | [6] 39.5 µM | [8] 18.1 µM | [9] 50 µM | [10] 1.7 µM
inactive: [2] | [3]

[F][Sn]([c]1ccccc1)([c]1ccccc1)[c]1ccccc1
active: [1] 0.562 µM | [4] 0.327 µM | [6] 0.324 µM | [7] 0.339 µM | [9] 0.346 µM | [10] 0.466 µM
inactive: [2] | [3] | [5]

CC(C)CC(C)(c1ccc(O)cc1)c1ccc(O)cc1
active: [1] 11.1 µM | [6] 17 µM | [7] 16.6 µM | [10] 2.92 µM
not listed: [9]
inactive: all other assays above

O=[N+]([O-])c1c2ccccc2cc2ccccc12
active: [10] 3.8 µM
not listed: [7]
inactive: all other assays above

CC(C)[C@@H](Nc1ccc(C(F)(F)F)cc1Cl)C(=O)OC(C#N)c1cccc(Oc2ccccc2)c1 (stereo not given in full)
active: [8] 1.43 µM | [10] 0.693 µM
not listed: [7]
inactive: all other assays above

Reference: PubChem BioAssay (EPA / NIEHS)
